Source: PubChem BioAssay (NCATS)
Inconclusive results are not listed. Active and inactive are the calls of the source. Calls follow the shape of the full dose curve.

What follows are molecules tested against Peroxisome proliferator-activated receptor delta (Homo sapiens) (UniProt Q03181) (assay: qHTS assay for small molecule agonists of peroxisome proliferator-activated receptor delta signaling (AID 588534)). Details: HEK293T PPARdelta-UAS-bla, beta-lactamase ratio, 18 h; series mostly up to 76.7 µM.
Chain of Peroxisome proliferator-activated receptor delta (Homo sapiens) (Q03181 whole entry, looked up): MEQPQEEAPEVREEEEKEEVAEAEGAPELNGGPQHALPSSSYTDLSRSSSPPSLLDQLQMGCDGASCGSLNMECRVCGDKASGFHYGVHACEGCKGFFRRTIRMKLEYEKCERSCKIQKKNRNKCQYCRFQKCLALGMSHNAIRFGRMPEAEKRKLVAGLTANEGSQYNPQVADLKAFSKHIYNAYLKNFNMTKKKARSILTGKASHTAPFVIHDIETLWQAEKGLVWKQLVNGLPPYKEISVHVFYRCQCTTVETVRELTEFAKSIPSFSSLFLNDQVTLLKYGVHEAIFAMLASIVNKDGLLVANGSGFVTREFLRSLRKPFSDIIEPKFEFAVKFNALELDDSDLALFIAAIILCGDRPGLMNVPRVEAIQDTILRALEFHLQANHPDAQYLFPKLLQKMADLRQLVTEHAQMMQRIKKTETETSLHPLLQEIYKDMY
Outline: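 EC50 and efficacy values derive from Hill fits of a concentration series in a beta-lactamase reporter cell assay. Exposure is 18 hrs at 37 C, with CCF4 fluorescence as the readout.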
With `CCCCCCCCCCCCCO` the outcome was “inactive”.
With `O=C1OC(=O)c2cc([N+](=O)[O-])ccc21` the outcome was “inactive”.
With `CCCCOCCOCCSC#N` the outcome was “inactive”.
For `C/C(C=O)=C/c1ccccc1`, the outcome was “inactive”.
In the case of `O=[N+]([O-])C(CO)(CO)CO`, the outcome is reported as “inactive”.
With `CCCCC(CC)COC(=O)/C=C\C(=O)OCC(CC)CCCC` (stereo not drawn) the outcome was “inactive”.
With `CC(C)N(C)C` the outcome was “inactive”.
With `CC(=O)OC1CCC(C(C)(C)C)CC1` (stereo not drawn) the outcome was “inactive”.
`FC(F)(F)c1ccc(Cl)c(Cl)c1` was tested, and the outcome was “inactive”.
With `Cc1cccc(Br)c1` the outcome was “inactive”.
In the case of `CC(=O)Nc1ccccc1C`, the outcome is reported as “inactive”.
In the case of `CCCCC(CC)CN` (stereo not drawn), the outcome is reported as “inactive”.
For `Cc1ccc(Br)cc1`, the outcome was “inactive”.
`Clc1cc(Cl)cc(Cl)c1` was tested, and the outcome was “inactive”.
In the case of `O=[N+]([O-])c1ccc2c(c1)Cc1ccccc1-2`, the outcome is reported as “inactive”.
With `Cc1cc(-c2ccc(N=Nc3cc(S(=O)(=O)O)c4ccccc4c3N)c(C)c2)ccc1N=Nc1cc(S(=O)(=O)O)c2ccccc2c1N` the outcome was “inactive”.
`Cc1ccc(N)c([N+](=O)[O-])c1` was tested, and the outcome was “inactive”.
For `Oc1ccc(O)c2c(O)cccc12`, the outcome was “inactive”.
With `CCCCCCCCCCCCCCCCCC#N` the outcome was “inactive”.
`O=[N+]([O-])c1cc(N(CCO)CCO)ccc1NCCO` was tested, and the outcome was “inactive”.
In the case of `Brc1ccc(Oc2ccc(Br)cc2)cc1`, the outcome is reported as “inactive”.
In the case of `CC(C)=CCC/C(C)=C/C=O`, the outcome is reported as “inactive”.
`CC=C(Cl)Cl` was tested, and the outcome was “inactive”.
`CC1CCCO1` (stereo not drawn) was tested, and the outcome was “inactive”.
For `CC1=C2[C@@H]([C@H](C)CC[C@H]2/C=C(\C)C(=O)O)[C@H](O)C1`, the outcome was “inactive”.
In the case of `CCCCC(CC)CN1C(=O)C2C3C=CC(C3)C2C1=O` (stereo not drawn), the outcome is reported as “inactive”.
`Cc1cccc(C)c1O` was tested, and the outcome was “inactive”.
In the case of `CCCCCCCC/C=C\CCCCCCCCO`, the outcome is reported as “inactive”.
